This is an account of results in PubChem BioAssay (NCI).

Structures are written as SMILES. About 83,000 compounds went through this panel and 20% of them were active in at least one assay; those are over-represented in the sample as a whole.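 96-well plates, one dose, 48 hours. Percent growth reported; active if below 10.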 Unmarked numbers belong to inactive results. Activity calls are given as the source filed them.

The subject of this test is HCC-2998 colon. Kind of test: NCI-60 one-dose screen, 48 h (100 = growth as untreated, 0 = no growth, -100 = all killed). The note with it: 10 µM unless noted. The protocol:
Growth inhibition of the HCC-2998 human tumor cell line is measured as a screen for anti-cancer activity. Cells are grown in 96 well plates and exposed to the test compound for 48 hours. Compounds are tested at a single concentration, which is 10^-5 M for most compounds. The reported endpoint is percent growth (GI% or GIPRCNT), where numbers from 0 - 100% represent growth inhibition, and numbers from -100% - 0 represent cell death. For example, a value of 40 represents 60% growth inhibition. A value of 0 means no net growth occurred over the course of the experiment. A value of -40 indicates 40% of cells at the beginning of the experiment died by the end of the experiment. A value of -100 means all cells are dead at the end of the experiment.
NCI-60 Human Tumor Cell Lines Screen was performed using the standard one-dose NCI protocol, which is described in more detail at https://dtp.cancer.gov/discovery_development/nci-60/default.htm.
Compounds with GIPRCNT values below 10 were considered active. Activity score was based on GIPRCNT using the following formula: […]
Score is 0 for GIPRCNT values of 100 or above, 50 for GIPRCNT values of 0, and 100 for GIPRCNT values of -100.
`C=C(CBr)[C@@H]1CC[C@]2(COC(C)=O)CC[C@]3(C)[C@H](CC[C@@H]4[C@@]5(C)CCCNC(C)(C)[C@@H]5CC[C@]43C)[C@@H]12`: the growth is 50.8%.

Turning to `O=Cc1cc2ccccc2nc1Oc1ccc(C(F)(F)F)cc1`, the growth was 108%.

`COc1cc2c(c(OC)c1OC)CCC(c1cccc(NC(=O)c3cccc(Br)c3)c1)O2` (stereo not given): the growth is 99.7%.

As to `CCOC(=O)Oc1c(OC)cc(C(=O)c2ccc(OC)c(O)c2OC)cc1OC`, the growth is 39.7%.

In the case of `COc1ccc(CC(C)=C(c2ccc(OCCN3CCCCCC3)cc2)c2ccc(OCCN3CCCCCC3)cc2)cc1`, the growth is -91.8% (active).

Turning to `C=C1C(=O)O[C@H]2[C@H]1CC/C(CNC(=O)C(C)c1ccc(CC(C)C)cc1)=C\CC[C@@]1(C)O[C@@H]21` (stereo not given in full), the growth was -5.64% (active).

With `NC(=NCCCOc1ccc(F)cc1)Nc1ccc(Cl)cc1`, the growth is 40.8%.

Regarding `COc1ccc2c(c1)C(=O)CC(c1ccccc1OC)O2` (stereo not given), the growth was 105%.

For `N#Cc1cc(-c2nc3ccccc3s2)c(=O)n(NS(=O)(=O)c2ccccc2)c1N`, the growth is 116%.

`C=C(C)[C@@H]1CC[C@]2(CN)CC[C@]3(C)[C@H](CC[C@@H]4[C@@]5(C)CCCNC(C)(C)[C@@H]5CC[C@]43C)[C@@H]12`: the growth was -80.6% (active).

Take `CSc1nc2sc3cccc(Cl)c3n2c(=N)c1C#N`: the growth is 106%.

For the compound `O=C(N/N=C/c1ccc(Oc2ccccc2)cc1)c1cnn2c1NC(c1ccccc1)C2` (stereo not given), the growth is 71.8%.

As for `COc1ccc(/C=C2\Oc3cc(OCCCCCN4CCCCC4)ccc3C2=O)cc1OC`, the growth was 94.7%.

Consider `Oc1ccc(C2c3ccccc3Oc3ccccc32)c2cccnc12`, for which the growth was 35.4%.

`N#Cc1cccc(-c2ccc3c(c2)NC(=O)/C3=C\c2ccc[nH]2)c1`: the growth was 36%.

Take `CC(C)(C)c1cc(/C=N/NC(=O)c2ccccc2NC(=O)c2cccs2)c(O)c(C(C)(C)C)c1`: the growth is 30.9%.

Take `N#CC1C(C#N)C2c3ccccc3C=CN2C1C(=O)c1ccc(Br)cc1` (stereo not given): the growth was 112%.

As for `Cc1ccc(-c2nc3ccccn3c2/C=C2/C(=O)Nc3cc(Cl)ccc32)cc1`, the growth was 92.2%.

With `N#CC1C(C#N)C(C(=O)c2ccc(Br)cc2)N2c3ccccc3C=CC12` (stereo not given), the growth was 50.7%.

Take `O=C(/C(=C/c1ccc([N+](=O)[O-])cc1)SCc1ccc(F)cc1)c1ccc(F)cc1`: the growth is 88.4%.

`CCCCCC(=O)Oc1ccc(/C(=C(/C)Cc2ccc(OC)cc2)c2ccc(OCCCN(C)C)cc2)cc1`: the growth was 69.3%.

For the compound `COc1ccc(C(=O)NNc2nc(Cl)nc(N3CCN(C(c4ccccc4)c4ccccc4)CC3)n2)cc1`, the growth is -10.7% (active).

For `O=C1Nc2ccccc2/C1=C\c1c(-c2ccc(F)cc2)nc2ccccn12`, the growth was 130%.

In the case of `C=C1C(=O)O[C@H]2[C@H]1CC/C(CNS(=O)(=O)c1cccc3ccccc13)=C\CC[C@@]1(C)O[C@@H]21`, the growth is 71.5%.

As for `O=C(Nc1cccc(C2=NCCN2)c1)c1ccc(-c2ccc(C(=O)Nc3cccc(C4=NCCN4)c3)cc2)cc1`, the growth was 81.1%.

For `COc1cccc(-c2nc3occn3c2-c2ccnc(NCCNS(=O)(=O)c3cccc4ccccc34)n2)c1`, the growth was 132%.

Take `COc1ccccc1/C(C)=N/NC(=O)CSc1nc2ccccc2c(=O)n1Cc1ccc(S(N)(=O)=O)cc1`: the growth is 95.9%.

As for `COC(=O)C1=C(C(=O)ON)C2C=CC1(C(Cc1ccccc1)Nc1ccccc1)O2` (stereo not given), the growth is 93.6%.

Regarding `O=C1Nc2ccccc2/C1=C\c1c(-c2ccccc2)nc2ccccn12`, the growth is 107%.

Take `C#CCNC(=O)[C@]1(C)CC[C@]2(C)CC[C@@H]3C(=CC[C@H]4[C@@]3(C)CC[C@H]3C(C)(C)C(=O)CC[C@]43C)[C@@H]2C1`: the growth was 101%.

In the case of `O=C(/C=C/c1ccc(F)cc1)c1ccc(NC(=O)N2CCN(c3cc4c(cc3F)c(=O)c(C(=O)O)cn4C3CC3)CC2)cc1`, the growth is 103%.

For the compound `CCOC(=O)CC1CSC(N/N=C/c2ccc(-n3cccn3)cc2)=N1` (stereo not given), the growth is 103%.

Take `CN1CCN(CCNc2nccc(-c3c(-c4cccc(O)c4)nc4sccn34)n2)S1(=O)=O`: the growth is 88%.

With `COc1cc2cc(CN3CCN(c4nccc(-c5ccc6ccccc6c5)n4)CC3)c(=O)[nH]c2cc1OC`, the growth is 101%.

With `O=C(CCN1CCCC1)Nc1ccc2c(NCCCc3ccccc3)c3ccccc3nc2c1`, the growth was 2.16% (active).

For `COc1cc(OC)cc(C(=O)C[n+]2cccc3cc[nH]c32)c1`, the growth was 107%.

`O=C(Nc1ccccc1)Nc1ccc2cc3ccc(NC(=O)Nc4ccccc4)cc3nc2c1`: the growth is -28.9% (active).

`O=C(CCN1CCCC1)Nc1ccc2c(NCCCCc3ccccc3)c3ccccc3nc2c1`: the growth was -90.9% (active).

Regarding `O=[N+]([O-])CC(c1ccccc1F)c1c[nH]c2ccccc12` (stereo not given), the growth is 80.6%.

Turning to `CC(C)(C)c1cc(C=O)cc(C(C)(C)C)c1O`, the growth was 93.6%.
